# Laboratory results reported in PubChem BioAssay AID1259418 (Broad Institute, 2018).
# Screen size: about 3,400 compounds; about 840 (25%) were called active. Another 11% or so got no clear call; they are omitted. Not all results are given here. Potency and affinity values are given separately. Unmarked numbers belong to inactive results.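 Rule for the calls: active = fitted half-maximal concentration of signal decrease at or below twice the sample's top tested concentration; inconclusive = flat curve between -70 and -30 percent, or poor fit; inactive = flat within 30 percent, signal rise, or potency above limit.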
# Assay: inhibitors of Toxoplasma growth in IFN-γ-primed HeLa – cell-based, ME49Luc, luciferase, 72 h, dose response (AID 1259418)
# Conditions: T. gondii ME49Luc in IFN-y HeLa, hits give low values, -100% = high-dose IFN-γ control wells; at 19.5 µM unless noted
row,SMILES,max activity
1,Cc1ccc(NC(=O)COc2nc(C)nc3ccccc23)c(Cl)c1,15.5% [at 0.68 µM]
2,COc1cc(OC)cc(-c2noc(-c3nnn(Cc4nc(-c5cccc(C)c5)oc4C)c3C)n2)c1,-7.99% [at 0.16 µM]
3,Cc1ccc(NC(=O)Nc2ccc(-c3nc(-c4ccc(C)cc4)co3)cc2)cc1,24% [at 5 µM]
4,CCc1cccc(-n2nnc(C(=O)N3CCC(N4CCCCC4)CC3)c2-c2cccnc2)c1,25.9% [at 0.68 µM]
5,O=C1CC(c2ccncc2)C2(CCN(Cc3nccs3)CC2)N1 (stereo not given),22.8%
6,COCC(=O)N1CCC2(CC1)CC1(CCN(CC(C)C)CC1)C(=O)N2C,34.4%
7,CCS(=O)(=O)N1CC[C@H]2[C@@H]1CCN2Cc1cnn(C)c1,27.1%
8,COc1ccc(-c2nc(Nc3ccc(OC)c(Cl)c3)c3ccccc3n2)cc1,16.4% [at 2.6 µM]
9,COc1ccc(-c2nc(Nc3cc(Cl)c(OC)cc3OC)c3ccccc3n2)cc1,18.3%
10,Cc1ccc(S(=O)(=O)N2CCC3(CC2)OC(C(=O)N(C)C)Cn2ccnc23)cc1 (stereo not given),40.3%
11,N#Cc1cccc(-c2ccc(C3[C@@H]4CN(C(=O)c5ccc6c(c5)OCO6)C[C@H]3N4)cc2)c1 (stereo not given in full),17.9%
12,O=C(Nc1ccc2c(c1)OCO2)N1C[C@@H]2N[C@H](C1)C2c1ccc(C=Cc2ccccc2)cc1 (stereo not given in full),116% [at 1.2 µM]
13,COc1ccccc1NC(=O)N1C[C@@H]2N[C@H](C1)C2c1ccc(/C=C/c2ccccc2)cc1 (stereo not given in full),-98%
14,O=C(C1CC1)N1C[C@@H]2N[C@H](C1)C2c1ccc(/C=C/c2ccccc2)cc1 (stereo not given in full),92.7% [at 0.08 µM]
15,N#Cc1ccc(-c2ccc([C@@H]3[C@H]4CNC[C@@H]3N4Cc3ccc4c(c3)OCO4)cc2)cc1,28.6% [at 10 µM]
16,O=C(CN1CCOCC1)N1C[C@@H]2N[C@H](C1)C2c1ccc(/C=C/c2ccccc2)cc1 (stereo not given in full),41.5% [at 10 µM]
17,O=C(Nc1ccccc1F)N1C[C@@H]2N[C@H](C1)C2c1ccc(/C=C/c2ccccc2)cc1 (stereo not given in full),85.7% [at 1.2 µM]
18,Cc1cccc(N2CCN(C(=O)c3ccc(-c4csc(C5CC5)n4)cc3)CC2C)c1 (stereo not given),40.1%
19,CCN1C(=O)CCc2cc(NC(=O)c3ccc(Br)o3)ccc21,15.9% [at 10 µM]
20,Cc1ccc(-c2coc(-c3ccc(NC(=O)Nc4ccccc4Br)cc3)n2)cc1,-10.7% [at 10 µM]
21,CCc1ccccc1NC(=O)CN1CCC2(CC1)N=C(c1cccc(Cl)c1)C(=O)N2,9.92%
22,Cn1c(=O)c(C(=O)NCc2ccccc2Cl)cc2cccnc21,196%
23,Cc1ccccc1N(Cc1nc(-c2ccc(OC(C)C)cc2)oc1C)S(=O)(=O)c1cccs1,4.55%
24,CCOc1ccc(-c2nc(CN(c3ccccc3C)S(=O)(=O)c3cccs3)c(C)o2)cc1OC,-13.1% [at 0.16 µM]
25,Cc1ccccc1N(Cc1nc(-c2cccc(Cl)c2)oc1C)S(=O)(=O)c1cccs1,-9.43% [at 5 µM]

row,SMILES,max activity
1,CCOc1ccc(-c2nc(CN(c3ccccc3OCC)S(=O)(=O)c3cccs3)c(C)o2)cc1,6.64%
2,CCOC(=O)CSC1=Nc2ccccc2C2=NC(CC(=O)NCc3ccco3)C(=O)N12 (stereo not given),21.4% [at 1.35 µM]
3,COc1ccc(C(=O)Nc2ccc(-c3nc(-c4cc(C)ccc4C)co3)cc2)cc1,9.17%
4,COc1ccccc1C(=O)N1CCC2(CC1)Nc1ccc(C)c(C)c1-n1cccc12,-7.27% [at 1.35 µM]
5,CN1CCC(N2CCN(c3ncccc3-c3nnc(-c4ccc(Cl)cc4)o3)CC2)CC1,4.69%
6,Cc1ccc(NC(=O)Nc2ccc(-c3nc(-c4ccccc4)co3)cc2)cc1Cl,9.34%
7,CCOc1ccc(NC(=O)COc2nc(C)nc3ccccc23)cc1,30.4% [at 10 µM]
8,Cc1ccc2c(c1C)-n1cccc1C1(CCN(C(=O)COc3ccc(F)cc3)CC1)N2,-9.55% [at 0.16 µM]
9,Cc1ccc(-c2coc(-c3ccc(NC(=O)CC4CCCCC4)cc3)n2)cc1,-15.2%
10,CCOc1ccccc1N(Cc1nc(-c2cccc(Cl)c2)oc1C)S(=O)(=O)c1cccs1,6.9%
11,COc1ccccc1N(Cc1nc(-c2ccc(OC(C)C)cc2)oc1C)S(=O)(=O)c1cccs1,-8.76% [at 0.35 µM]
12,CCOc1ccccc1N(Cc1nc(-c2cccc(C)c2)oc1C)S(=O)(=O)c1cccs1,10.6%
13,COc1ccccc1N(Cc1nc(-c2ccccc2)oc1C)S(=O)(=O)c1cccs1,-5.51% [at 0.68 µM]
14,O=C(O)CN1C[C@H]2c3ccccc3C(OCC3CC3)[C@@H]2C1 (stereo not given in full),42.3%
15,CCc1ccc2c(c1)cc(S(=O)(=O)c1ccccc1)c(=O)n2CC(=O)NC1CCCC1,14.3% [at 0.16 µM]
16,COc1ccc(-c2nc(Nc3ccc(C)c(F)c3)c3ccccc3n2)cc1,17.7% [at 2.6 µM]
17,O=C(Cn1cccc1-c1nc(-c2ccccc2)cs1)N1CCC2(CC1)OCCO2,-15.4% [at 2.6 µM]
18,COc1ccccc1N(Cc1nc(-c2ccccc2)oc1C)S(=O)(=O)c1ccccc1C,9.45% [at 5 µM]
19,Cc1csc([C@H]2C[C@H]3CCN(C(=O)c4cnccn4)C[C@@H]3O2)n1,48.1%
20,COc1ccc(-c2nc(C)c(-c3ccc(SCc4ccc(C(F)(F)F)cc4)nn3)s2)cc1,8.72% [at 2.6 µM]
21,CCCCC(=O)N1CCC2(CC1)Nc1cc(OC)ccc1-n1cccc12,14.1% [at 2.6 µM]
22,Cc1ccc(-c2nc(CN3CCN(C(=O)Nc4ccccc4Cl)CC3)c(C)o2)cc1,16.4% [at 2.6 µM]
23,O=C(CC1N=C2c3ccccc3N=C(SCc3ccccc3Cl)N2C1=O)NCc1ccccc1 (stereo not given),12.8% [at 2.6 µM]
24,O=C(CC1N=C2c3ccccc3N=C(SCc3ccccc3Cl)N2C1=O)NCc1ccc(F)cc1 (stereo not given),-7.22% [at 0.16 µM]
25,O=C(CC1N=C2c3ccccc3N=C(SCc3ccc(Cl)cc3)N2C1=O)NCc1ccc(F)cc1 (stereo not given),15%

row,SMILES,max activity
1,O=C(CC1N=C2c3ccccc3N=C(SCc3cccc(Cl)c3)N2C1=O)NCc1ccc(F)cc1 (stereo not given),30.2%
2,CCOC(=O)CSC1=Nc2ccccc2C2=NC(CC(=O)NCCc3ccccc3)C(=O)N12 (stereo not given),64.6%
3,O=C(CC1N=C2c3ccccc3N=C(SCc3cccc(Cl)c3)N2C1=O)NCc1ccc2c(c1)OCO2 (stereo not given),19.4% [at 10 µM]
4,COc1ccccc1-c1nc(Cn2nnc(-c3nc(-c4ccc(Cl)cc4)no3)c2C)c(C)o1,9.29%
5,COc1ccc(C(=O)Nc2ccc(-c3nc(-c4ccc(C)cc4)co3)cc2)cc1OC,61.6% [at 10 µM]
6,COC(=O)c1ccc(NC(=O)Nc2ccc(-c3nc(-c4ccc(C)cc4C)co3)cc2)cc1,12.9% [at 0.68 µM]
7,CN(C)c1cccc(C(=O)N2CSC[C@@H]2C(=O)NCCc2csc(-c3ccccc3)n2)c1,9.09% [at 0.16 µM]
8,CCOC(=O)c1ccc(NC(=O)CN2CCC3(CC2)N=C(c2ccccc2)C(=O)N3)cc1,23.6%
9,COc1ccc(-c2nc(CN(c3ccc(OC)cc3)S(=O)(=O)c3ccccc3C)c(C)o2)cc1,2.45%
10,Cc1oc(-c2ccccc2)nc1Cn1nnc(-c2nc(-c3ccc(OC(C)C)cc3)no2)c1C,-7.48% [at 5 µM]
11,CCc1nc(OCC(=O)Nc2ccccc2Br)c2ccccc2n1,18.5% [at 0.68 µM]
12,O=C(NCCc1csc(-c2ccccc2)n1)[C@H]1CSCN1S(=O)(=O)c1ccccc1F,11.9% [at 0.16 µM]
13,O=C(Nc1ccccc1)[C@@H]1[C@@H](CO)[C@@H]2Cn3c(ccc(C4=CCCCC4)c3=O)[C@@H]2N1Cc1cocn1,31.9%
14,Cc1cccc(-c2noc(-c3nnn(Cc4nc(-c5cccc(C)c5)oc4C)c3C)n2)c1,17.9%
15,Cc1ccc(-c2coc(-c3ccc(NC(=O)NCCc4ccccc4)cc3)n2)c(C)c1,27.7% [at 0.35 µM]
16,Cc1ccc(NC(=O)CN2CCC3(CC2)N=C(c2cccc(F)c2)C(=O)N3)cc1C,-21.1%
17,CCOc1ccc(NC(=O)N2CCN(Cc3nc(-c4ccccc4C)oc3C)CC2)cc1,-9.52%
18,Cc1nc(OCC(=O)Nc2ccc(C(C)C)cc2)c2ccccc2n1,15.7% [at 1.35 µM]
19,CC(C)CCNC(=O)CC1Nc2c3ccccc3nc(=S)n2C1=O (stereo not given),41.3%
20,CCOc1ccccc1NC(=O)CN1CCC2(CC1)N=C(c1cccc(Cl)c1)C(=O)N2,5.75%
21,COc1ccccc1-c1nc(Cn2nnc(-c3nc(-c4cccc(F)c4)no3)c2C)c(C)o1,-3.46% [at 1.35 µM]
22,Cc1ccc(-c2nc(Cn3nnc(-c4nc(-c5cccc(C)c5)no4)c3C)c(C)o2)cc1,-13% [at 5 µM]
23,Cc1ccccc1-c1ccc(C2[C@@H]3CN(C(=O)C4CCOCC4)C[C@H]2N3)cc1 (stereo not given in full),20.5%
24,O=C(NC1CCCCC1)N1C[C@@H]2N[C@H](C1)C2c1ccc(-c2ccc(F)cc2)cc1 (stereo not given in full),23.1% [at 10 µM]
25,CCCNC(=O)N1CCc2nc(-c3ccc(OC)cc3)sc2C1,12.7% [at 10 µM]
